# Assay outcomes: PubChem, National Center for Advancing Translational Sciences (NCATS)
# A selection: hits, their analogues and other compounds. The true share with any hit is near 9.2%.
# ELG1 DNA repair: inhibitors of ELG1-dependent DNA repair in HEK293T cells. HEK293T ELG1-luciferase reporter, luminescence, 16 h; DNA damage induced by 5-fluorouridine. 2.3% of 330,000 active. Potency, µM (doses to about 46.1 µM), without a hit: at the highest dose activity change, negative = inhibition, usual class: inhibitors; also: % is scaled to controls: 0 for no effect and ±100 for the full control effect; nearly all actives have a fitted effect of over 55% in size
#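 Luminescence from the luciferase reporter, measured 30 min after ONE-Glo reagent at room temperature, was the read-out. Beforehand, 2,000 cells per well were exposed for 16 hr at 37 °C to 5-fluorouridine together with compound or vehicle.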
# SMN2 splice up: enhancers of SMN2 splice variant expression; Potency, µM (top dose mostly 46.1 µM), without a hit: top-dose activity change, positive = activation, most hits filed as activators; HEK293 SMN2-luciferase splicing reporter, luminescence, 30-36 h; 2.8% of 210,000 active; also: % of control where 0% means no effect; nearly all actives have a fitted effect of over 55% in size
#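 qHTS luciferase splicing reporter: luminescence rises when SMN2 exon 7 is included in transfected HEK293 cells. Compound exposure lasted 30-36 h at 37C, with 4.5 mM final sodium butyrate as control, followed by a ONE-Glo read.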
# ELG1 genotoxic: inducers of genotoxicity in HEK293T ELG1-luciferase cells; HEK293T ELG1-luciferase reporter, luminescence, 16 h; Potency, µM (titrated, usually from 46 µM), without a hit: top-dose activity change, positive = activation, actives largely listed as activators; 1.3% of 330,000 active; AID 504466; also: % of control where 0% means no effect; nearly all actives have a fitted effect of over 60% in size
#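 After overnight (16 hr) compound treatment at 37 °C, ELG1-luciferase HEK293T cells were lysed with ONE-Glo; luminescence quantified 30 min later at room temperature.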
# Rab9 promoter act: activates the Rab9 promoter. Huh7 Rab9 promoter-luciferase reporter, luminescence, 24 h. Potency, µM (titrated, usually from 9.22 µM), without a hit: at the highest dose activation, negative = inhibition, hits mostly activators. 2.8% of 320,000 active. AID 485297; also: % of control where 0% means no effect; nearly all actives have a fitted effect of over 60% in size
#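 Luciferase signal after 10 min detection reagent at ambient indicates Rab9 promoter upregulation; stably transfected Huh7 cells were treated 24 h with compound in DMSO at 37 °C, 5% CO2.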
# FLuc modulator: counter-screen for miR-21 project: firefly luciferase inhibitors or activators. P08659. purified FLuc, Km substrates, luminescence inhibition. Potency, µM (top dose mostly 57.5 µM), for the others: at the highest dose activity change, negative = inhibition, hits mostly inhibitors. 6.9% of 360,000 active;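 also: plate controls were vehicle for no effect and reference inhibitor for full effect; nearly all actives have a fitted effect of over 55% in size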
# Target sequence (P08659 whole entry, looked up): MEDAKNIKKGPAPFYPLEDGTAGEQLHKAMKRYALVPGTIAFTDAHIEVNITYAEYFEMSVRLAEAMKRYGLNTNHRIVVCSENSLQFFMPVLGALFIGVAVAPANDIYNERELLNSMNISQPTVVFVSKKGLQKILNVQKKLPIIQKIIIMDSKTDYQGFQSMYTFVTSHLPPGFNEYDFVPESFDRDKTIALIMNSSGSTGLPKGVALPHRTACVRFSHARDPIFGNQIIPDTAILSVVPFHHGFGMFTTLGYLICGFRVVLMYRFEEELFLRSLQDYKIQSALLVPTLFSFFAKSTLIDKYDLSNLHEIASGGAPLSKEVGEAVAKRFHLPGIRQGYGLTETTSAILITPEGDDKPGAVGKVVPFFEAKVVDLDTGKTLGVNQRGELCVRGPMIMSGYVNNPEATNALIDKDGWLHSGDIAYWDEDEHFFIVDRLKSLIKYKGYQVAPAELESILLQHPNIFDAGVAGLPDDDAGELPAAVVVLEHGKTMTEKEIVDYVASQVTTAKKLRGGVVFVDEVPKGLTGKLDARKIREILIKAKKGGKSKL
#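 Purified P. pyralis luciferase (10nM final) with 10uM D-luciferin and 10uM ATP (Km levels) in 50mM Tris acetate pH 7.5, 10mM Mg acetate, 0.01% Tween-20, 0.05% BSA; qHTS 6-point titration, ~60 µM downward; luminescence read.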
# NPC1 promoter act: activators of NPC1 promoter; Huh7 NPC1 promoter luciferase reporter, 24 h; Potency, µM (top dose mostly 9.22 µM), for the others: at the highest dose activation, usual class: activators; 2.4% of 320,000 active; also: % of control where 0% means no effect; nearly all actives have a fitted effect of over 60% in size
#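 Readout is luciferase luminescence, reflecting NPC1 promoter activation in stably transfected Huh7 cells after 24 h compound exposure at 37 °C in reduced-serum medium with 10% FBS.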
# The depositor's hits bear a star; ? = inconclusive; nt = no result shown; [ ] = another dose, or the depositor's remark. Calls follow the shape of the dose curve; as a rule, active = well fitted curve in the direction sought with a large enough effect; inconclusive = small, poorly fitted or top-dose-only effect, or another doubt; inactive = no such curve, though single readings can be large; an effect the other way counts as inactive or inconclusive. Potency is read from the fitted curve at half-maximal effect.
SMILES,ELG1 DNA repair,SMN2 splice up,ELG1 genotoxic,Rab9 promoter act,FLuc modulator,NPC1 promoter act
CN(C(=O)COC(=O)COc1ccc(Cl)cc1Cl)c1c(N)n(Cc2ccccc2)c(=O)[nH]c1=O,20%,nt,0%,1%,-12%,-3%
COc1ccc2c(c1)c1c(c(=O)n(Cc3ccccc3)c(=O)n1CC(=O)Nc1ccccc1OC)n2C,nt,nt,nt,nt,-4%,nt
CCn1cc(/C=C/c2cc[n+](C)cc2)c2ccccc21,2.9µM*,nt,-8%,-43%,0%,-42%
CC(C)=CCC/C(C)=C/CNC(=O)C[C@H]1C[C@H](C(=O)N2CCOCC2)[C@@]2(CCC3CCCC3)c3[nH]c4cc(CCC(=O)N(C)C)ccc4c3CCN2C1=O,23µM*,nt,-1%,nt,nt,nt
Cc1ccc(-n2nc(C(=O)Nc3cccc(C#N)c3)c3c4ccccc4n(C)c3c2=O)cc1,nt,16%,nt,nt,2%,nt
COc1ccc(-n2nc3c(c2NC(=O)COc2ccccc2F)CS(=O)(=O)C3)cc1,-2%,nt,-7%,14%,-2%,1%
CC(=O)c1ccc(NC(=O)c2ccc(CNc3c(N4CCOCC4)c(=O)c3=O)cc2)cc1,2%,nt,-2%,1%,12µM*,-2%
O=C(O)Cc1ccc(NC(=O)c2ccc(NC(=O)C3CC3)cc2)cc1,1%,nt,0%,19%,17µM*,-2%
COc1ccc(S(=O)(=O)Nc2cccc(-c3ccc(N4CCCC4)nn3)c2)cc1OC,nt,nt,nt,nt,17µM*,nt
Cc1cccc(NC(=S)NNC(=O)c2csc3c2CCCC3)c1,?,?,0%,?,12µM*,?
CCn1cc(CN2CCCC(C(=O)Nc3cccc(-n4cccn4)c3)C2)c(C)n1 (centres undefined),-3%,nt,-4%,6%,0%,-1%
CS(=O)(=O)n1nc(-c2ccco2)nc1NCc1ccccc1Cl,nt,23%,nt,nt,-7%,nt
O=[N+]([O-])c1ccc(S(=O)(=O)N2CCN(Cc3ccco3)CC2)cc1,6%,nt,0%,1%,0%,-3%
COC(=O)C(=Cc1ccc(OCc2ccc([N+](=O)[O-])cc2)c(OC)c1)C(=O)OC,?,16µM*,?,1%,9.5µM*,-1%
O=C(C1CC(=O)N(c2ccc3c(c2)OCCO3)C1)N1CCN(c2cccc(C(F)(F)F)c2)CC1 (centres undefined),?,nt,-7%,2%,0%,-5%
C[C@@H](C(=O)Nc1ccc2c(c1)OCCO2)n1c(=O)[nH]c2ccccc2c1=O,?,nt,?,18%,15µM*,3%
CCC(CC)C(=O)Nc1nc(-c2ccc3c(c2)CCN3C(=O)C2CC2)c(C)s1,21µM*,-30%,-28%,-3%,3%,-2%
CCCn1c(=O)n(-c2ccccc2Cl)c(=O)c2sc3ccccc3c21,nt,-14%,nt,nt,-4%,nt
Brc1ccc(N=NNc2ccccc2)cc1,?,nt,?,?,6µM*,?
COc1cccc(CNC(=O)c2cc(C)nc3c2c(C)nn3-c2cccc(F)c2)c1,nt,nt,nt,nt,1%,nt
O=C(CN1CCc2ccccc2C1)Nc1ccccc1C(=O)NC1CC1,0%,nt,1%,-4%,nt,-2%
Cc1[nH]c2ccccc2c1/C=C/c1cc[n+](C)cc1,-4%,-26%,-22%,-43%,2%,-36%
CN=c1scc(-c2ccc(Br)cc2)n1C,-2%,-5%,1%,-5%,-17%,1%
CCN(CC)C(=O)C1=C(C)Nc2nc3ccccc3n2C1c1ccc(Br)cc1 (centres undefined),nt,10%,nt,nt,-1%,nt
CCCCN(CC)CCNC(=O)c1cc2c(=O)oc3ccc(C)cc3c2s1,nt,7%,nt,nt,-5%,nt
SMILES,ELG1 DNA repair,SMN2 splice up,ELG1 genotoxic,Rab9 promoter act,FLuc modulator,NPC1 promoter act
Cc1cc(C(=O)COC(=O)c2ccc[nH]c2=O)c(C)n1-c1ccc(F)cc1,?,5µM*,?,0.35µM*,3.4µM*,0.56µM*
COc1cccc(/C=C/C(=O)NNC(=O)c2ccco2)c1OC,?,nt,?,4µM*,11µM*,?
CCc1ccccc1NC(=O)c1cc(S(=O)(=O)N2CCCc3ccccc32)ccc1F,nt,nt,nt,nt,5%,nt
Cc1cc(NC(=O)CN2CCC(O)CC2)nc2c1c(=O)oc1ccccc12,nt,-10%,nt,nt,3%,nt
CCc1ccc(CNC(=O)CSc2cc(=O)n(C)c3ccc(Cl)cc23)cc1,nt,-12%,nt,nt,-7%,nt
CCc1ccc(NC(=O)c2onc(C)c2Cl)cc1,?,14µM*,5.2µM*,2µM*,3.4µM*,2.5µM*
COc1cc2c(cc1NC(=O)COc1ccc(Br)cc1C)oc1ccccc12,nt,12%,nt,nt,1%,nt
CCn1c(-c2ccccc2)csc1=Nc1ccc(S(=O)(=O)O)cc1,6%,-18%,0%,?,3.8µM*,?
C=CCN(C(=O)Cc1cccs1)c1nc(-c2ccc(S(C)(=O)=O)cc2)cs1,?,nt,0%,?,17µM*,?
CC(=O)Nc1ccc(C(=O)CSc2nnc3cc(C)c4ccccc4n23)cc1,nt,nt,nt,nt,-3%,nt
Cc1ccc(-c2nc(N3CCN(c4ccccc4Cl)CC3)c3ccccc3n2)cc1,nt,-3%,nt,nt,-1%,nt
C/C=C\C=C/C(=O)Nc1cccc(C2=NOC3(C2)C[C@@H](C(N)=O)N(C(=O)COc2ccc(Cl)cc2)C3)c1 (some centres undefined),2%,nt,-3%,-3%,15µM*,-2%
Cc1cc2c(n1-c1ccc(C(=O)NCCc3ccc(Cl)cc3)cc1)CCC(C)C2 (centres undefined),nt,nt,nt,nt,-14%,nt
CC(C)Cc1nc2oc3c(Cl)ncnc3c2c2c1CCCC2,6%,nt,10%,-5%,-3%,-6%
CCOC(=O)C1=C(CN2CCN(c3ccc(Cl)cc3)CC2)NC(=O)NC1c1ccc(OC)cc1 (centres undefined),nt,nt,nt,nt,-6%,nt
CCOC(=O)c1cn2nc(Oc3ccc(C)cc3)ccc2n1,?,nt,?,?,?,10%
Cc1ccc(C2/C(=C(/O)c3cnn(-c4ccccc4)c3C)C(=O)C(=O)N2CCN2CCOCC2)o1 (centres undefined),?,-52%,5.8µM*,2.8µM*,21µM*,3.5µM*
O=C(CSc1oc(-c2ccccc2)nc1S(=O)(=O)c1ccc(Cl)cc1)c1ccccc1,nt,-1%,nt,nt,-15%,nt
COc1ccc(CN2CCN(C(=O)C3CCN(S(=O)(=O)c4cccs4)CC3)CC2)c(OC)c1OC,10µM*,-35%,-5%,-12%,-4%,-5%
COc1ccc(N=C2S/C(=C\c3cc(C)n(C)c3C)C(=O)N2CC(C)C)cc1,?,-3%,-5%,-2%,-4%,0%
CN(C)c1ccc(CNc2nc3ccccc3s2)cc1,?,nt,0.46µM*,0.25µM*,0.24µM*,0.1µM*
C/C(=N\N1C(=O)c2ccccc2NC1c1ccco1)c1ccccc1O (centres undefined),?,4µM*,?,0.35µM*,?,?
O=C(Nc1ccc(F)c(Cl)c1)NC1CC1,-16%,nt,0%,13%,-3%,-1%
